Screens from PubChem.
Vif-A3F inh: qHTS for Inhibitors of Vif-A3F Interactions: qHTS. AID 602313, 2012. Potency, µM (titrated, usually from 46.1 µM). HeLa A3F-eYFP + Vif (tagged APOBEC3F with the HIV-1 protein that degrades it), YFP fluorescence increase. hit rate 0.2% among 390,000; note: nearly all actives have a fitted effect of over 65% in size
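HeLa cells stably expressing A3F-eYFP plus Vif, plated and incubated overnight at 37 deg C, then exposed to compounds overnight at 37 deg C. Blocked degradation read as raised yellow fluorescence (Ex 488/Em 500-530).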
Akt phos inh: HTS Assay for Inhibitors of Akt Phophorylation: Primary Screen | hit rate 0.32% among 360,000 | Neuro2A IGF-stimulated pAkt S473 HTRF, 20 min; stronger effect = lower value | activity change, % for hits at 50 µM | AID 651550, 2012; in the data active = activity change below about -80%; inconclusive = mostly about -51% to -80%
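Neuro2A cells in DMEM with 0.5% FBS, overnight at 37 deg C, given compound at single 50 µM final, then IGF (6 nM final) for 20 min at 37 deg C. Lysed; phospho-Akt Ser473 by HTRF after 24 h, 665/615 ratio.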
ALOX12 inh: Primary qHTS assay for inhibitors of human arachidonate 12S-lipoxygenase (ALOX12): Round 2 | purified 12hLO, xylenol orange hydroperoxide absorbance | Potency, µM (highest dose often 108 µM), usual class: inhibitors | hit rate 1.1% among 580,000 | AID 1671190, 2021
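Hydroperoxide product was detected by ferrous iron/xylenol orange as the 573 to 405 nm absorbance ratio. Arachidonic acid at 40 uM (final) was turned over for 30 min at room temperature by 150 nM human 12hLO, pH 7.0 Hepes buffer, after 15 min compound preincubation.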
ASM inhibitor: Inhibitors of Secretory Acid Sphingomyelinase (S-ASM): qHTS. AID 504937, 2011. hit rate 0.006% among 340,000. placental ASM, HMU-PC fluorogenic substrate, 60 min. Potency, µM (top dose mostly 57.5 µM), usual class: inhibitors
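Human placenta-derived ASM preincubated with compound 10 min at room temperature, then reacted with 9 uM (final) fluorogenic HMU-PC substrate for 60 min at 37 C. Stop solution raises pH to 10; fluorescence read at Ex 386/Em 447 nm.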
PTAP TSG101 blk: qHTS Assay for Iinhibitors of HIV-1 Budding by Blocking the Interaction of PTAP/TSG101; Tumor susceptibility gene 101 protein (Homo sapiens), Q99816; Fluorescence polarization, FITC-PTAP peptide / Tsg101 binding; Potency, µM (top dose mostly 115 µM), actives largely listed as inhibitors; 340,000 tested, under 10 active; AID 493005, 2010; active = well fitted inhibition curve with a large enough effect in the main read-out, with a control signal flat, not every such curve was filed as active; inconclusive = small, poorly fitted or top-dose-only effect, or effect the other way, or a change in a side signal; inactive = no such curve, though single readings can be large or run the other way
Target sequence (Q99816 whole entry, looked up): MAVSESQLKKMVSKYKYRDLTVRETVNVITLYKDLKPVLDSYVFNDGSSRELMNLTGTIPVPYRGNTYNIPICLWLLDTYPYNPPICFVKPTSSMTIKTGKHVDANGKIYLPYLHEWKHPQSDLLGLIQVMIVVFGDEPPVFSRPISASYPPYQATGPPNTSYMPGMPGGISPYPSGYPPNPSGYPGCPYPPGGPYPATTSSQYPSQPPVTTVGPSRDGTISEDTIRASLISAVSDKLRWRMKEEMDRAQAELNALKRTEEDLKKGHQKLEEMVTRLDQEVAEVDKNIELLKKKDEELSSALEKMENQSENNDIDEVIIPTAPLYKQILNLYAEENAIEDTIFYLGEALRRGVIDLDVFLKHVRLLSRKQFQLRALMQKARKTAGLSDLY
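Steps: Tsg101 binding domain dispensed (10 uM final), compounds pinned in DMSO, FITC-labeled PTAP-motif peptide added (50 nM final); after 20 min binding at room temperature, polarization measured.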
Vif-A3G inh: qHTS for Inhibitors of Vif-A3G Interactions: qHTS; DNA dC->dU-editing enzyme APOBEC-3G (Homo sapiens), Q9HC16; HeLa A3G-eYFP + Vif (tagged APOBEC3G with the HIV-1 protein that degrades it), YFP fluorescence, overnight; Potency, µM (series often up to 46.1 µM), actives largely listed as inhibitors; hit rate 0.076% among 410,000; AID 602310, 2012; note: nearly all actives have a fitted effect of over 60% in size
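Read-out is eYFP fluorescence (Ex 488/Em 500-530) from Vif-expressing HeLa A3G-eYFP cells; more signal means A3G escaped Vif-mediated degradation. Cells plated overnight, compound pinned in, incubated overnight at 37 deg C.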
Numbers stand for hits; n = inactive; u = inconclusive; x = no result given; [ ] = dose if it differs, or a comment. Sampled rows, rich in hits. Any-hit rate of the full collection: about 1.4%. Unless noted, calls come from the whole dose curve; as a rule, active = well fitted curve in the direction sought with a large enough effect; inconclusive = small, poorly fitted or top-dose-only effect, or another doubt; inactive = no such curve, though single readings can be large; an effect the other way counts as inactive or inconclusive.

SMILES | Vif-A3F inh | Akt phos inh | ALOX12 inh | ASM inhibitor | PTAP TSG101 blk | Vif-A3G inh
COc1ccc2c(CCNC(=O)c3ccc(C)cc3)c[nH]c2c1 | x | x | n | x | x | x
S=c1[nH]cnc2sc(-c3ccccc3)cc12 | 5.62µM | n | n | n | n | n
O=C(NCc1cccnc1)c1cc(S(=O)(=O)C2CCS(=O)(=O)C2)ccc1F (stereo unspecified) | x | x | n | x | x | x
CC12CCC(C(=O)NCCN3CCCCC3)(CC1=O)C2(C)C (stereo unspecified) | n | -114.0% | n | n | n | n
N#Cc1c(NC(=O)/C=C/C(=O)O)sc2c1CCN(Cc1ccccc1)C2 | 25.1µM | n | n | n | n | u
COc1ccccc1S(=O)(=O)Cc1ccc(C(=O)N2CCN(c3cccc(Cl)c3)CC2)o1 | n | n | n | n | n | n
Cc1cc2nn(-c3cccc4ccccc34)nc2cc1N | n | n | u | n | n | n
O=C1NCc2ccccc2CC12CCN(Cc1c[nH]c3ccccc13)CC2 | x | x | n[6.33 µM] | x | x | x
COC(=O)C1=COC(C)C2CN3CCc4c([nH]c5cc(OC)c(OC)cc45)C3CC12 (stereo unspecified) | 8.9µM | n | u | n | u | n
O[C@@H]1C[C@@H](c2nc(Cc3ccc(F)cc3Cl)no2)N(Cc2cc3ccccc3o2)C1 | x | x | n | x | x | x
Cc1cccc(OCC(=O)NC(=S)NNC(=O)c2ccncc2)c1 | n | n | 5µM | n | n | n
CCC(NC(=O)CC1C=CCC1)C12CC3CC(CC(C3)C1)C2 (stereo unspecified) | x | x | n | x | x | x
Brc1ccc(-c2cn3c4ccccc4nc3n2CCCN2CCCC2)cc1 | x | x | 10µM | x | x | x
COc1ccc(Nc2nc(C)c(C(C)=O)s2)cc1 | x | n | 45µM | x | x | n
Cc1cccc(C=Nc2ccccc2C(N)=O)c1 | n | n | n | n | n | 10µM
S=c1[nH]nc(-c2cccnc2)n1/N=C/C=C/c1ccco1 | n | n | u | n | n | n
COc1ccc2c(c1)CCC2=O | x | x | x | x | x | n
CCN1C=C(Cc2ccc(OC)cc2)C2=C(C1)C(c1ccc(OC)cc1)C(C#N)=C(N)O2 (stereo unspecified) | n | n | 17.8µM | n | n | n
O=c1[nH]c2ccccc2nc1/C=C(\O)c1cccs1 | 10µM | n | n | n | u | u
CCn1cnc2c1c(=O)n(CC(=O)Nc1ccc(N3CCCC3=O)cc1)c(=O)n2Cc1ccccc1 | x | x | n | x | x | x
CCSc1nc(N)c2c3c(sc2n1)CCCC3C (stereo unspecified) | x | x | n | x | x | x
CCCN1C(=O)S/C(=C\c2ccc(N3CCOCC3)o2)C1=O | u | n | 39.8µM | n | u | u
COc1ccc2c(c1)C1=NN(/C(C)=C/C(C)=O)C(c3ccc(F)cc3)C1CC2 (stereo unspecified) | n | n | u | n | n | n
Cc1ccc(NC(=O)Cn2cc(S(=O)(=O)Cc3cccc(Cl)c3)c3ccccc32)cc1C | n | x | u | x | x | n
COc1ccc(C2Nc3cccc4cccc(c34)N2)cc1 | n | n | u | n | n | n
CCCOC(=O)c1cccc(NC(=O)C(C)(C)C)c1 | n | n | n | n | n | n
COc1ccc(C2NC(=O)c3sc(=S)n(-c4ccccc4)c3N2)cc1 (stereo unspecified) | n | n | u | n | n | n
COc1cccc(NC(=S)N(Cc2ccc(Cl)cc2)Cc2ccc(C(=O)O)cc2)c1 | n | n | 40µM | n | n | n
COc1ccc(CNCc2cn(-c3cccc(F)c3)nc2-c2ccc(C)o2)cc1 | n | n | 45µM | n | n | n
O=C(CCS(=O)(=O)c1cc2c3c(c1)CCN3C(=O)CC2)Nc1cccc(Br)c1 | n | x | 45µM | x | x | n
